Test results as given in the supplement of paper PMC12645437, “Orthogonal IMiD-Degron Pairs Induce Selective Protein Degradation in Cells” (ACS Chemical Biology, 2025).
Over roughly 8,300 sequences, “log2 fold change of degron read counts, EGFP-low vs EGFP+ sorted cells (limma voom), compound-induced degradation” has its median near -1.1; the highest 2% begin near 3.2. Only a selection was taken, and the highest values are over-represented in it overall.

T1: CRBN, Q96SW2
T1 chain: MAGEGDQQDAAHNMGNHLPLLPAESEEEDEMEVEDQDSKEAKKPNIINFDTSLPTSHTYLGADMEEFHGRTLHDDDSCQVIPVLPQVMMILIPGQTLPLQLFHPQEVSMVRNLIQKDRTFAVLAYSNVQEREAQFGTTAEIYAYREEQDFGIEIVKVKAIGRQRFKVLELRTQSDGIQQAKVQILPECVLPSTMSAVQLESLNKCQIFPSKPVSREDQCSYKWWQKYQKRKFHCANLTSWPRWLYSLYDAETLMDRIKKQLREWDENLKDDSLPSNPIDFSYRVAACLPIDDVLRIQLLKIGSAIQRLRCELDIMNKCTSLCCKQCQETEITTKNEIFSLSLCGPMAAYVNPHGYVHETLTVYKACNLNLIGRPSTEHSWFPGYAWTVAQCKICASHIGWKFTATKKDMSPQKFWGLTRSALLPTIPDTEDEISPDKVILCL

B1: 46F_47A_49D_50Q_52G_53A_54Y_55F_67L_, Q9UKT9 (peptide)
chain: FACDQCGAYFTQKGNLLRHIKL
B2: 46F_47L_49S_50V_52G_53H_54Q_55F_67L_, Q9UKT9 (peptide)
chain: FLCSVCGHQFTQKGNLLRHIKL
B3: 46F_47K_49D_50Q_52G_53A_54C_55F_67L_, Q9UKT9 (peptide)
chain: FKCDQCGACFTQKGNLLRHIKL
B4: 46F_47L_49P_50Q_52G_53A_54I_55F_67L_, Q9UKT9 (peptide)
chain: FLCPQCGAIFTQKGNLLRHIKL
B5: 46F_47K_49D_50I_52G_53A_54S_55F_67L_, Q9UKT9 (peptide)
chain: FKCDICGASFTQKGNLLRHIKL
B6: 46F_47A_49D_50V_52G_53A_54Q_55F_67L_, Q9UKT9 (peptide)
chain: FACDVCGAQFTQKGNLLRHIKL
B7: 46F_47T_49E_50I_52G_53A_54V_55F_67L_, Q9UKT9 (peptide)
chain: FTCEICGAVFTQKGNLLRHIKL
B8: 46F_47N_49E_50I_52G_53A_54V_55F_67L_, Q9UKT9 (peptide)
chain: FNCEICGAVFTQKGNLLRHIKL
B9: 46F_47E_49E_50I_52G_53A_54V_55F_67L_, Q9UKT9 (peptide)
chain: FECEICGAVFTQKGNLLRHIKL
B10: 46F_47C_49E_50I_52G_53A_54V_55F_67L_, Q9UKT9 (peptide)
chain: FCCEICGAVFTQKGNLLRHIKL
B11: 46F_47H_49E_50I_52G_53A_54V_55F_67L_, Q9UKT9 (peptide)
chain: FHCEICGAVFTQKGNLLRHIKL
B12: 46F_47M_49E_50I_52G_53A_54V_55F_67L_, Q9UKT9 (peptide)
chain: FMCEICGAVFTQKGNLLRHIKL
B13: 46F_47S_49E_50I_52G_53A_54V_55F_67L_, Q9UKT9 (peptide)
chain: FSCEICGAVFTQKGNLLRHIKL
B14: 46F_47A_49E_50I_52G_53A_54V_55F_67L_, Q9UKT9 (peptide)
chain: FACEICGAVFTQKGNLLRHIKL
B15: 46F_47G_49E_50I_52G_53A_54V_55F_67L_, Q9UKT9 (peptide)
chain: FGCEICGAVFTQKGNLLRHIKL
B16: 46F_47F_49E_50I_52G_53A_54V_55F_67L_, Q9UKT9 (peptide)
chain: FFCEICGAVFTQKGNLLRHIKL
B17: 46F_47W_49E_50I_52G_53A_54V_55F_67L_, Q9UKT9 (peptide)
chain: FWCEICGAVFTQKGNLLRHIKL
B18: 46F_47Y_49E_50I_52G_53A_54V_55F_67L_, Q9UKT9 (peptide)
chain: FYCEICGAVFTQKGNLLRHIKL
B19: 46F_47V_49P_50I_52G_53R_54L_55F_67L_, Q9UKT9 (peptide)
chain: FVCPICGRLFTQKGNLLRHIKL
B20: 46L_47V_49N_50Q_52G_53F_54K_55C_67L_, Q9UKT9 (peptide)
chain: LVCNQCGFKCTQKGNLLRHIKL
B21: 46F_47F_49S_50V_52G_53H_54H_55F_67L_, Q9UKT9 (peptide)
chain: FFCSVCGHHFTQKGNLLRHIKL
B22: 46F_47C_49N_50Q_52G_53H_54N_55F_67L_, Q9UKT9 (peptide)
chain: FCCNQCGHNFTQKGNLLRHIKL
B23: 46F_47H_49P_50V_52G_53A_54M_55F_67L_, Q9UKT9 (peptide)
chain: FHCPVCGAMFTQKGNLLRHIKL
B24: 46F_47Y_49N_50Q_52G_53R_54R_55F_67L_, Q9UKT9 (peptide)
chain: FYCNQCGRRFTQKGNLLRHIKL
B25: 46L_47F_49P_50I_52G_53F_54V_55C_67L_, Q9UKT9 (peptide)
chain: LFCPICGFVCTQKGNLLRHIKL
B26: 46F_47L_49N_50V_52G_53A_54Q_55F_67L_, Q9UKT9 (peptide)
chain: FLCNVCGAQFTQKGNLLRHIKL
B27: 46F_47F_49P_50V_52G_53A_54L_55F_67L_, Q9UKT9 (peptide)
chain: FFCPVCGALFTQKGNLLRHIKL
B28: 46F_47Q_49P_50V_52G_53A_54D_55F_67L_, Q9UKT9 (peptide)
chain: FQCPVCGADFTQKGNLLRHIKL
B29: 46F_47C_49P_50V_52G_53A_54D_55F_67L_, Q9UKT9 (peptide)
chain: FCCPVCGADFTQKGNLLRHIKL
B30: 46F_47T_49P_50V_52G_53A_54R_55F_67L_, Q9UKT9 (peptide)
chain: FTCPVCGARFTQKGNLLRHIKL
B31: 46F_47V_49P_50V_52G_53A_54L_55F_67L_, Q9UKT9 (peptide)
chain: FVCPVCGALFTQKGNLLRHIKL
B32: 46F_47W_49P_50V_52G_53A_54R_55F_67L_, Q9UKT9 (peptide)
chain: FWCPVCGARFTQKGNLLRHIKL
B33: 46F_47L_49P_50V_52G_53A_54R_55F_67L_, Q9UKT9 (peptide)
chain: FLCPVCGARFTQKGNLLRHIKL
B34: 46F_47Q_49P_50V_52G_53A_54L_55F_67L_, Q9UKT9 (peptide)
chain: FQCPVCGALFTQKGNLLRHIKL
B35: 46F_47G_49P_50V_52G_53A_54R_55F_67L_, Q9UKT9 (peptide)
chain: FGCPVCGARFTQKGNLLRHIKL
B36: 46F_47R_49P_50V_52G_53A_54R_55F_67L_, Q9UKT9 (peptide)
chain: FRCPVCGARFTQKGNLLRHIKL
B37: 46F_47K_49P_50V_52G_53A_54R_55F_67L_, Q9UKT9 (peptide)
chain: FKCPVCGARFTQKGNLLRHIKL
B38: 46F_47V_49P_50V_52G_53A_54D_55F_67L_, Q9UKT9 (peptide)
chain: FVCPVCGADFTQKGNLLRHIKL

Target: T1, CRBN, Q96SW2
Assay: log2 fold change of degron read counts, EGFP-low vs EGFP+ sorted cells (limma voom), compound-induced degradation; higher = more compound-induced degradation of the degron-EGFP fusion; degrons are variants of IKZF1/3 zinc finger 2; compound dose not given here
Conditions: Jurkat, 18 h
[1] = compound: compound 19 (5-tert-butyl-thalidomide)
[2] = compound: compound 22 (5-morpholino-thalidomide)
[3] = compound: compound 33 (diphenyl IMiD analogue)
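Note: pooled lentiviral library of zinc finger degron-EGFP fusions in mCherry-positive Jurkat cells, FACS-sorted after compound exposure, with degron abundance counted by next-generation sequencing.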

| Sequence | log2 fold change of degron read counts [1] | log2 fold change of degron read counts [2] | log2 fold change of degron read counts [3] | log2 fold change of degron read counts (compound: thalidomide) |
| --- | --- | --- | --- | --- |
| B1 | -1.75 | -2.34 | -1.85 | -2.43 |
| B2 | -2.83 | -2.7 | -2.54 | -2.76 |
| B3 | -2.75 | -3.31 | -3.66 | -3.24 |
| B4 | -1.63 | -1.54 | -0.716 | -0.881 |
| B5 | -0.288 | -2.66 | -3.19 | -1.69 |
| B6 | 1.75 | -0.392 | -1.04 | -1.67 |
| B7 | 0.417 | 1.97 | 2.08 | 2.64 |
| B8 | 1.15 | -0.231 | 0.00137 | -0.335 |
| B9 | -0.462 | -0.764 | 1.98 | 2.39 |
| B10 | 1.77 | 1.91 | 2.47 | 2.16 |
| B11 | 1.69 | 1.65 | 1.31 | 0.109 |
| B12 | -1.1 | -0.16 | 2.5 | 1.37 |
| B13 | 2.73 | 1.89 | 2.49 | 1.44 |
| B14 | 3.29 | 2.39 | 1.27 | 0.606 |
| B15 | 2.88 | 2.6 | 2.14 | 1.13 |
| B16 | 3.46 | 3.76 | 2.2 | 1.64 |
| B17 | 3.33 | 3.51 | 2.5 | 0.916 |
| B18 | 3.66 | 3.6 | 2.79 | 1.07 |
| B19 | -1.24 | -0.36 | 0.85 | 1.08 |

| Sequence | log2 fold change of degron read counts [1] | log2 fold change of degron read counts [2] | log2 fold change of degron read counts [3] | log2 fold change of degron read counts (compound: thalidomide) |
| --- | --- | --- | --- | --- |
| B20 | -2.22 | -2.27 | -2.4 | -0.986 |
| B21 | -2.1 | -2.74 | -2.17 | -1.83 |
| B22 | -2.54 | -3.15 | -2.94 | -2.37 |
| B23 | 1.4 | 1.46 | 1.42 | -0.0518 |
| B24 | -2.62 | -2.54 | -2.6 | -2.29 |
| B25 | 3.02 | 2.99 | 1.66 | 1.45 |
| B26 | -2.31 | -2.24 | -0.00793 | -0.809 |
| B27 | 1.62 | 1.64 | 1.45 | 0.0806 |
| B28 | -0.246 | 1.22 | 2.37 | 3.4 |
| B29 | 0.844 | 0.509 | 1.45 | 0.741 |
| B30 | 0.934 | 2.59 | 1.76 | 2.95 |
| B31 | -1.75 | 0.353 | 1.26 | 0.951 |
| B32 | 2.67 | 3.51 | 1.2 | 1.26 |
| B33 | -0.179 | -0.342 | 0.651 | 1.68 |
| B34 | -1.05 | 1.65 | 1.66 | 3.5 |
| B35 | 3.6 | 2.1 | -0.116 | 1.03 |
| B36 | -1.26 | -1.08 | -0.255 | 0.153 |
| B37 | -1.78 | -2.92 | -2.71 | -1.48 |
| B38 | -0.973 | 0.651 | 1 | 1.76 |
